Measured values as given in the supplement of paper PMC10849652.
The full data set covers some 8,800 targets. This sample favours those with a hit. About 0.5% of all pairs of compound and target were hits.

How the values were obtained:
Assay in all cases: log2 fold change, soluble protein after heating vs DMSO (PISA); higher = thermal stabilisation; K562 lysate, 10 uM; active = over 0.2 and 3.5 SD of the protein, either way, in both replicates (recomputed)
erlotinib = compound: C#Cc1cccc(Nc2ncnc3cc(OCCOC)c(OCCOC)cc23)c1 [erlotinib]
Method in brief: (§1)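 Pellets of K562 cells were dounce-homogenised in PBS pH 7.4 with 1 mM MgCl2, and the crude extract was held at 1 mg/mL protein for a 30 min treatment with 10 μM compound. Aliquots were heated for 3 min over 48°C-58°C and pooled before NP-40 was added to 0.5% at 4°C. The supernatant from 21,000xg for 90 min was quantified by TMTpro 16plex LC-MS/MS with channel sums equalised. Values are reported from duplicates as log-two fold change in thermal stability relative to solvent controls.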

[1] = compound: C/C(=N\NC(=O)C1=CC(=CC=C1)S(=O)(=O)N2CCOCC2)/C3=C(C=CC(=C3)Cl)O
Method in brief: as §1

[2] = compound: C1=CC(=CC=C1C2=NC3=C(N2)C=C(C=C3)C(=O)N)OC4=CC=C(C=C4)Cl
Method in brief: as §1

[3] = compound: C1=CC2=C(C=CC(=C2)/C=C\3/C(=O)NC(=NCC4=CC=CS4)S3)N=C1
Method in brief: as §1

[4] = compound: C1=CC2=NC=CN=C2C=C1/C=C/3\C(=O)NC(=O)S3
Method in brief: as §1

[5] = compound: C1=CC=C(C=C1)C2=NC(=C(N2)C3=CC=NC=C3)C4=CC(=C(C=C4)Cl)O
Method in brief: as §1

[6] = compound: C1=CC=C2C(=C1)C3=NNC4=CC=CC(=C43)C2=O
Method in brief: as §1

[7] = compound: C1CCN(C1)C(=O)NC2=CC=CC(=C2)NC3=NC=C(C(=N3)NCCC4=CN=CN4)Br
Method in brief: as §1

[8] = compound: C1CN(CCC1(CC2=CC=C(C=C2)Cl)N)C3=NC=NC4=C3C=CN4
Method in brief: as §1

IRAK-1-4 Inhibitor I = compound: C1COCCN1CCN2C3=CC=CC=C3N=C2NC(=O)C4=CC(=CC=C4)[N+](=O)[O-] [IRAK-1-4 Inhibitor I]
Method in brief: as §1

Measured: log2 fold change

HSD17B10 (UniProt Q99714)
Chain of UniProt Q99714 (Q99714 whole entry, looked up): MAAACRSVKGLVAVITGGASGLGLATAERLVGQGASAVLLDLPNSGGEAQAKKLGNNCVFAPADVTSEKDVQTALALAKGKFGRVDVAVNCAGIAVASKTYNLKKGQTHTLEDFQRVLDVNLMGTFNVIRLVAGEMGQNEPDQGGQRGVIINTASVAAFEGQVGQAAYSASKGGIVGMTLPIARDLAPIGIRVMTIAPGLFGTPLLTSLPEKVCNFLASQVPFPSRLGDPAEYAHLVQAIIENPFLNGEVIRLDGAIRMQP
inactive: erlotinib 0.018 | [1] -0.044 | [2] 0.035 | [3] -0.023 | [4] 0.01 | [5] 0.016 | [6] -0.054 | [7] -0.03 | [8] 0.054 | IRAK-1-4 Inhibitor I 0.012

GRB10 (UniProt Q13322)
Chain of UniProt Q13322 (Q13322 whole entry, looked up): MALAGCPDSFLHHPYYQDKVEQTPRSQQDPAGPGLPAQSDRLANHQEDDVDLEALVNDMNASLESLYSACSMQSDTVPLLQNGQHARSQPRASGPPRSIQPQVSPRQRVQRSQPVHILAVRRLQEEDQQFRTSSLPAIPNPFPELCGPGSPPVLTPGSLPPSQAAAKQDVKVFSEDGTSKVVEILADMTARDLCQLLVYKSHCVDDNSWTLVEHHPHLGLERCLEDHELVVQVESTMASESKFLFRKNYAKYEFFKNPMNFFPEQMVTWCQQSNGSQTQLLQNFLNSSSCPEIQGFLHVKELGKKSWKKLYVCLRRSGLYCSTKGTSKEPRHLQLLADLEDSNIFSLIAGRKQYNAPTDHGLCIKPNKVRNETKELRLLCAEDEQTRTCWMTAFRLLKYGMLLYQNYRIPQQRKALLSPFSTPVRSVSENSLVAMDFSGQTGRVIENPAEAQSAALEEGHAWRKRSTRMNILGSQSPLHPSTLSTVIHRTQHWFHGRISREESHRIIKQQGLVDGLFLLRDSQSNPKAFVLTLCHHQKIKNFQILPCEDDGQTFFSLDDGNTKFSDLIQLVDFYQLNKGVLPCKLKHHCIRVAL
inactive: erlotinib 0.027 | [1] -0.004 | [2] -0.06 | [3] 0.013 | [4] -0.03 | [5] 0.016 | [6] 0.019 | [7] 0.073 | [8] 0.054 | IRAK-1-4 Inhibitor I -0.039

KDM5B isoform 2 (UniProt Q9UGL1)
inactive: erlotinib 0.07 | [1] 0.03 | [2] 0.006 | [3] -0.021 | [4] 0.031 | [5] 0.012 | [6] -0.074 | [7] -0.035 | [8] 0.099 | IRAK-1-4 Inhibitor I 0.011

GSTM4 (UniProt Q03013)
Chain of UniProt Q03013 (Q03013 whole entry, looked up): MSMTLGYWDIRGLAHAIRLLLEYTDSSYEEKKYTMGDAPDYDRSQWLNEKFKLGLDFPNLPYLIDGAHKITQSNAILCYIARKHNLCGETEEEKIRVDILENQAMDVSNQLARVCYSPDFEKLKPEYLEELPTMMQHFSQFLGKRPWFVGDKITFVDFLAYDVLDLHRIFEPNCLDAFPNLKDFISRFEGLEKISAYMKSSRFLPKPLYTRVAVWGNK
inactive: erlotinib 0.006 | [1] -0.044 | [2] -0.073 | [3] -0.026 | [4] 0.141 | [5] 0.046 | [6] -0.025 | [7] -0.109 | [8] -0.025 | IRAK-1-4 Inhibitor I -0.064

KCT2 (UniProt Q8NC54)
Chain of UniProt Q8NC54 (Q8NC54 whole entry, looked up): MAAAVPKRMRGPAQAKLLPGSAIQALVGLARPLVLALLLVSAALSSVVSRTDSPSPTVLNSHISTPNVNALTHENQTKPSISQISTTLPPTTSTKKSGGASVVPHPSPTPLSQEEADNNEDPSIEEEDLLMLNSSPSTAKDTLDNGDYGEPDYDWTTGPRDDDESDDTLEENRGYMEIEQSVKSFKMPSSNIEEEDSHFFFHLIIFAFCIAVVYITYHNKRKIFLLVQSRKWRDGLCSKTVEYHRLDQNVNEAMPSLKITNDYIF
inactive: erlotinib -0.05 | [1] 0.098 | [2] 0.041 | [3] 0.017 | [4] 0.055 | [5] 0 | [6] -0.026 | [7] 0.021 | [8] 0.01 | IRAK-1-4 Inhibitor I 0.031

IRAK1 (UniProt P51617)
inactive: erlotinib 0.038 | [1] -0.054 | [2] -0.108 | [3] -0.015 | [4] 0.028 | [5] 0.039 | [6] 0.117 | [7] 0.023 | [8] -0.096 | IRAK-1-4 Inhibitor I 0.023

GLUL (UniProt P15104)
inactive: erlotinib -0.003 | [1] 0.032 | [2] -0.002 | [3] 0.029 | [4] -0.03 | [5] 0.005 | [6] 0.007 | [7] 0.013 | [8] 0.017 | IRAK-1-4 Inhibitor I -0.017

GTF2H1 (UniProt P32780)
inactive: erlotinib 0.044 | [1] 0.008 | [2] 0.012 | [3] -0.032 | [4] -0.011 | [5] 0.003 | [6] -0.013 | [7] 0.029 | [8] -0.005 | IRAK-1-4 Inhibitor I -0.019

GLB1 (UniProt P16278)
Chain of UniProt P16278 (P16278 whole entry, looked up): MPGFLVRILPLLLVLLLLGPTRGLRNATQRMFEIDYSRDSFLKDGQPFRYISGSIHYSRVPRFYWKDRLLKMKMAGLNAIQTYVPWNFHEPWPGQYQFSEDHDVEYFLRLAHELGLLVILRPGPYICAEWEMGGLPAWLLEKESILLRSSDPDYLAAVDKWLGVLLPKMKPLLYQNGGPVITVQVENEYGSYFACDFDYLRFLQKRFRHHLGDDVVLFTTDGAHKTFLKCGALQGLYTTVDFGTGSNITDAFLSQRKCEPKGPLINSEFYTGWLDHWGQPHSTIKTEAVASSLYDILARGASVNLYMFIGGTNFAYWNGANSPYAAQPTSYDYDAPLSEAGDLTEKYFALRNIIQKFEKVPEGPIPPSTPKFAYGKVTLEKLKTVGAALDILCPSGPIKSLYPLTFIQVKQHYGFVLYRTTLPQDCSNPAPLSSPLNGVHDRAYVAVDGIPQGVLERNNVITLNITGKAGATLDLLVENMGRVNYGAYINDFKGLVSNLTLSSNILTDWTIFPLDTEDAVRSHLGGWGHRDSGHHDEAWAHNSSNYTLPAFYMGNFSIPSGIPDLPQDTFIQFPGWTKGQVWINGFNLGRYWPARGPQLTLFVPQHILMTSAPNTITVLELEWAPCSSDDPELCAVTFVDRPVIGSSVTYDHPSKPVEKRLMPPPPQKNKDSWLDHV
inactive: erlotinib 0.004 | [1] -0.027 | [2] 0.004 | [3] 0.039 | [4] -0.011 | [5] 0.016 | [6] -0.086 | [7] -0.003 | [8] 0.031 | IRAK-1-4 Inhibitor I 0.016

GSK3B isoform 2 (UniProt P49841)
inactive: erlotinib 0.043 | [1] -0.323 | [2] 0.036 | [3] 0.145 | [4] 0.085 | [5] 0.459 | [6] 0.132 | [7] 0.202 | [8] -0.011 | IRAK-1-4 Inhibitor I -0.002

GLUD2 (UniProt P49448)
inactive: erlotinib -0.017 | [1] -0.016 | [2] -0.053 | [3] 0.028 | [4] -0.057 | [5] -0.014 | [6] -0.09 | [7] -0.119 | [8] 0.029 | IRAK-1-4 Inhibitor I 0.113

GSTP1 (UniProt P09211)
Chain of UniProt P09211 (P09211 whole entry, looked up): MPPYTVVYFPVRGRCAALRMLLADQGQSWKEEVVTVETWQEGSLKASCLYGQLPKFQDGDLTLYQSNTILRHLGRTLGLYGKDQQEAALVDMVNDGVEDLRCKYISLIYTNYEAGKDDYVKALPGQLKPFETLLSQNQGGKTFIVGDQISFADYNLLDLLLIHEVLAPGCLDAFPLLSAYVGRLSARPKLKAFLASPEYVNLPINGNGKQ
inactive: erlotinib -0.008 | [1] 0.035 | [2] -0.024 | [3] 0.036 | [4] 0.08 | [5] -0.002 | [6] 0.007 | [7] -0.022 | [8] -0.022 | IRAK-1-4 Inhibitor I 0

IGF2BP3 (UniProt O00425)
Chain of UniProt O00425 (O00425 whole entry, looked up): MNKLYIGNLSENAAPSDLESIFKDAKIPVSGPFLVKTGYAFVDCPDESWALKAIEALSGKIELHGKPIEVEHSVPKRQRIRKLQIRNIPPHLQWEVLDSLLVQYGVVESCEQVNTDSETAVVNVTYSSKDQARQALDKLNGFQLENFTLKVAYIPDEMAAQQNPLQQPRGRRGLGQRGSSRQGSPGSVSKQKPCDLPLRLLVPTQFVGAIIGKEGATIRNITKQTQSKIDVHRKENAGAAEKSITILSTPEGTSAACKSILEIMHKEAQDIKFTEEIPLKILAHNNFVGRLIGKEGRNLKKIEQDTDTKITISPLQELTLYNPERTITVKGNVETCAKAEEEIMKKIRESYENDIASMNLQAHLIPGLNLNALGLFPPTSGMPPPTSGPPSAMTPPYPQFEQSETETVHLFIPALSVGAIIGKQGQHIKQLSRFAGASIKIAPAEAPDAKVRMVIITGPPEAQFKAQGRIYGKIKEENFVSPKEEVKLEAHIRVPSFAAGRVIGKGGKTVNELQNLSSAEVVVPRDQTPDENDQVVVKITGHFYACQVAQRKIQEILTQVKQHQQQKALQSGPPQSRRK
inactive: erlotinib 0.04 | [1] 0.023 | [2] -0.007 | [3] 0.003 | [4] 0.005 | [5] 0.024 | [6] -0.067 | [7] 0.026 | [8] 0 | IRAK-1-4 Inhibitor I -0.018

HSPB1 (UniProt P04792)
inactive: erlotinib 0.004 | [1] -0.03 | [2] 0.03 | [3] -0.012 | [4] 0.001 | [5] -0.009 | [6] 0.034 | [7] -0.013 | [8] -0.025 | IRAK-1-4 Inhibitor I 0.006

HELQ (UniProt Q8TDG4)
inactive: erlotinib -0.029 | [1] -0.023 | [2] 0.044 | [3] 0.07 | [4] 0.019 | [5] 0.004 | [6] 0.077 | [7] 0.056 | [8] 0.064 | IRAK-1-4 Inhibitor I -0.033

HARS (UniProt P12081)
inactive: erlotinib -0.034 | [1] 0.006 | [2] -0.002 | [3] 0.021 | [4] -0.036 | [5] -0.005 | [6] 0.019 | [7] -0.016 | [8] 0.001 | IRAK-1-4 Inhibitor I -0.002

KHK isoform 2 (UniProt P50053)
inactive: erlotinib -0.07 | [1] 0.024 | [2] 0.072 | [3] -0.005 | [4] 0.044 | [5] 0.069 | [6] 0.044 | [7] 0.032 | [8] -0.018 | IRAK-1-4 Inhibitor I 0.084

HNRNPH2 (UniProt P55795)
Chain of UniProt P55795 (P55795 whole entry, looked up): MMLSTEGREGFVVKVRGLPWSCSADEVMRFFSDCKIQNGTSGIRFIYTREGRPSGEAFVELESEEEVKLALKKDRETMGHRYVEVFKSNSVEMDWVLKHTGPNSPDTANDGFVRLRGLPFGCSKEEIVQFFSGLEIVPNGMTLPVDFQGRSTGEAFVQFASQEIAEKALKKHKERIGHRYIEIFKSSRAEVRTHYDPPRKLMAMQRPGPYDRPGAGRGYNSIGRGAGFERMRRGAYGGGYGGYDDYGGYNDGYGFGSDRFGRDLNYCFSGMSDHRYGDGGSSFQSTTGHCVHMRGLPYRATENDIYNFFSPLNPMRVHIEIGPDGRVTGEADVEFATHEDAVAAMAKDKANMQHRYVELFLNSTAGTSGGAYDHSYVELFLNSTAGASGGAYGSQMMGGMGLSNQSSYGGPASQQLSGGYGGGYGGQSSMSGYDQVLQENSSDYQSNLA
inactive: erlotinib -0.035 | [1] 0.112 | [2] 0.028 | [3] -0.047 | [4] 0.02 | [5] 0.038 | [6] -0.015 | [7] 0.01 | [8] -0.013 | IRAK-1-4 Inhibitor I 0

ISCA1 isoform 2 (UniProt Q9BUE6)
Chain of UniProt Q9BUE6 (Q9BUE6 whole entry, looked up): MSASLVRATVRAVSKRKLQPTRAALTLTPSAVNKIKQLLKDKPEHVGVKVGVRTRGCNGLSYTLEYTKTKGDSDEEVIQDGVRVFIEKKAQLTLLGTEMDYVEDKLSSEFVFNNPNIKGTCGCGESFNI
inactive: erlotinib -0.025 | [1] -0.036 | [2] 0.021 | [3] -0.007 | [4] -0.04 | [5] -0.033 | [6] -0.013 | [7] 0.003 | [8] -0.031 | IRAK-1-4 Inhibitor I 0.031

INPP4A (UniProt Q96PE3)
inactive: erlotinib 0.002 | [1] 0.007 | [2] 0.017 | [3] -0.005 | [4] -0.023 | [5] 0.099 | [6] 0.069 | [7] -0.018 | [8] -0.051 | IRAK-1-4 Inhibitor I 0.066

HSPA14 (UniProt Q0VDF9)
inactive: erlotinib 0.014 | [1] 0.025 | [2] -0.009 | [3] 0.009 | [4] 0.012 | [5] 0.049 | [6] -0.035 | [7] 0.018 | [8] 0.014 | IRAK-1-4 Inhibitor I 0.003

HEATR6 (UniProt Q6AI08)
Chain of UniProt Q6AI08 (Q6AI08 whole entry, looked up): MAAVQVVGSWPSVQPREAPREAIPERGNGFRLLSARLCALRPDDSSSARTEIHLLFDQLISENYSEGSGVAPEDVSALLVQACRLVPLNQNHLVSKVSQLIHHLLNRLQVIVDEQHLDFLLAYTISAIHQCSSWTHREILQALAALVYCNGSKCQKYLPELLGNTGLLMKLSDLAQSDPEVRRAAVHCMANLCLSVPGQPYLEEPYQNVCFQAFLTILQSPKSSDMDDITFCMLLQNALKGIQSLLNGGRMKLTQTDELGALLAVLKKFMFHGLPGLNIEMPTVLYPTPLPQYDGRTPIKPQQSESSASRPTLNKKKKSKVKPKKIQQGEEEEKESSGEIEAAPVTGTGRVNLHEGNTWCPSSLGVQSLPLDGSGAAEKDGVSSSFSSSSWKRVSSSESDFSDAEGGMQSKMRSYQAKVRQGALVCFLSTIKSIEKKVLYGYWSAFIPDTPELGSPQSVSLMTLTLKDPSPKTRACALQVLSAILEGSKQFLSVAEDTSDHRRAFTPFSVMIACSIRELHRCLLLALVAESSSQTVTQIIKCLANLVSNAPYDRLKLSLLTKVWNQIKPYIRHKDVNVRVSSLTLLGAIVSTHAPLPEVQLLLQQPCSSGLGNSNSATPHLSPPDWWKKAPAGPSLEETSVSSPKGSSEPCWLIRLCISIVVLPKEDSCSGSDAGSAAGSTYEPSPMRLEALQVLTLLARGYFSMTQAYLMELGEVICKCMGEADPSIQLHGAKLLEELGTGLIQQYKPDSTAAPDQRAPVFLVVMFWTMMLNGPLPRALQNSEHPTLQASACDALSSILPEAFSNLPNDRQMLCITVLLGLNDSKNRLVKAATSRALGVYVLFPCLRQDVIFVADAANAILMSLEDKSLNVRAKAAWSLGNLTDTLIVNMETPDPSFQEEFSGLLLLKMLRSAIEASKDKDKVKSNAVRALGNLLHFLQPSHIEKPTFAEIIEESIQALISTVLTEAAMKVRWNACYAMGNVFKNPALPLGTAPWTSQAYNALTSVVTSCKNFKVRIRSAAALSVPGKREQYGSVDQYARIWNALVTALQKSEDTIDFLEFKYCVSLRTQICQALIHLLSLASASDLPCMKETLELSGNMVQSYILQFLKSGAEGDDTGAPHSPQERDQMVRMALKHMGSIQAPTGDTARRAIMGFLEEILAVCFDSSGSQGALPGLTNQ
inactive: erlotinib -0.033 | [1] 0.024 | [2] -0.002 | [3] 0.022 | [4] 0.085 | [5] -0.006 | [6] -0.026 | [7] -0.03 | [8] -0.007 | IRAK-1-4 Inhibitor I -0.028

HSD17B12 (UniProt Q53GQ0)
Chain of UniProt Q53GQ0 (Q53GQ0 whole entry, looked up): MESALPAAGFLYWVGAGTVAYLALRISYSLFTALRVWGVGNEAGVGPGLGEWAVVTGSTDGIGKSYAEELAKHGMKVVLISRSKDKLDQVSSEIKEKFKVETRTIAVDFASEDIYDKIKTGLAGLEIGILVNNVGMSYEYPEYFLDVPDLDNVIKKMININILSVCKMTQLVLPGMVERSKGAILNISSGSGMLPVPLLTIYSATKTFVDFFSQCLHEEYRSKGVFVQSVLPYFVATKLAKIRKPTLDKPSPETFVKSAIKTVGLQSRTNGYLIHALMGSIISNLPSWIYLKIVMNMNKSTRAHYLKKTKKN
inactive: erlotinib -0.018 | [1] -0.026 | [2] -0.03 | [3] -0.018 | [4] 0.036 | [5] 0.006 | [6] -0.006 | [7] -0.022 | [8] 0.047 | IRAK-1-4 Inhibitor I 0.03

KDM1A (UniProt O60341)
inactive: erlotinib -0.005 | [1] 0.106 | [2] 0.021 | [3] 0 | [4] -0.006 | [5] -0.019 | [6] -0.071 | [7] -0.019 | [8] -0.009 | IRAK-1-4 Inhibitor I -0.003

HDAC2 (UniProt Q92769)
inactive: erlotinib -0.02 | [1] 0.021 | [2] -0.001 | [3] 0.012 | [4] -0.013 | [5] -0.004 | [6] -0.009 | [7] -0.013 | [8] -0.001 | IRAK-1-4 Inhibitor I -0.017

GTPBP2 (UniProt Q9BX10)
inactive: erlotinib -0.008 | [1] -0.051 | [2] -0.05 | [3] -0.002 | [4] -0.011 | [5] 0.02 | [6] -0.032 | [7] -0.058 | [8] -0.017 | IRAK-1-4 Inhibitor I 0.023

KDM5C (UniProt P41229)
inactive: erlotinib 0.052 | [1] 0.017 | [2] 0.022 | [3] -0.059 | [4] -0.009 | [5] -0.041 | [6] -0.031 | [7] -0.053 | [8] -0.002 | IRAK-1-4 Inhibitor I 0.01
